# Reference: the supplement of paper PMC8975748
# Counter-ions that a name gives are not always drawn. ± gives the standard deviation of the averaged measurements.
# Key:
# [1] = system: Saccharomyces cerevisiae BY4741 SeMeCo community; assay: mean cell size (pixel area) (pixels); higher = larger cells; conditions: 10 µM; 24 h; SM minimal medium
# Outline: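 Harmony analysis of automated confocal images of paraformaldehyde-fixed yeast gave the mean cell pixel area per well. The yeast was a Saccharomyces cerevisiae BY4741 community carrying four plasmids, each with a fluorescent marker and each complementing one auxotrophy, incubated for 24 h in SM medium containing drug at a final 10 µM in 384-well plates. Results are averaged over 3 replicates. Same SeMeCo high-content imaging drug screen: Selleck FDA-approved drugs at 10 µM, 24 h in SM medium, 384-well plates, 3 replicates.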
# [2] = system: Saccharomyces cerevisiae BY4741 SeMeCo community; assay: z-score of prototroph abundance vs DMSO median; higher = larger share of this subpopulation than in DMSO controls; conditions: 10 µM; 24 h; SM minimal medium; subpopulation (auxotrophy): Prototroph
# Outline: (§1)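 Subpopulation abundance was reported as a z-score against the median of vehicle wells. The Saccharomyces cerevisiae BY4741 community, carrying four plasmids that each restored one auxotrophy and encoded a distinct fluorescent protein, was grown 24 h in minimal SM medium in 384-well plates holding library drugs at 10 µM final. Cells were paraformaldehyde-fixed and imaged by automated confocal microscopy, with single-auxotroph fluorescent strains used for thresholds and autofluorescence correction.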
# [3] = system: Saccharomyces cerevisiae BY4741 SeMeCo community; assay: z-score of subpopulation abundance vs DMSO median, subpopulation auxotrophic for M; higher = larger share of this subpopulation than in DMSO controls; conditions: 10 µM; 24 h; SM minimal medium; subpopulation (auxotrophy): M
# Outline: as §1
# [4] = system: Saccharomyces cerevisiae BY4741 SeMeCo community; assay: z-score of subpopulation abundance vs DMSO median, subpopulation auxotrophic for L; higher = larger share of this subpopulation than in DMSO controls; conditions: 10 µM; 24 h; SM minimal medium; subpopulation (auxotrophy): L
# Outline: as §1
# [5] = system: Saccharomyces cerevisiae BY4741 SeMeCo community; assay: z-score of subpopulation abundance vs DMSO median, subpopulation auxotrophic for U; higher = larger share of this subpopulation than in DMSO controls; conditions: 10 µM; 24 h; SM minimal medium; subpopulation (auxotrophy): U
# Outline: as §1
# [6] = system: Saccharomyces cerevisiae BY4741 SeMeCo community; assay: z-score of subpopulation abundance vs DMSO median, subpopulation auxotrophic for H; higher = larger share of this subpopulation than in DMSO controls; conditions: 10 µM; 24 h; SM minimal medium; subpopulation (auxotrophy): H
# Outline: as §1
# [7] = system: Saccharomyces cerevisiae BY4741 SeMeCo community; assay: z-score of subpopulation abundance vs DMSO median, subpopulation auxotrophic for LU; higher = larger share of this subpopulation than in DMSO controls; conditions: 10 µM; 24 h; SM minimal medium; subpopulation (auxotrophy): LU
# Outline: as §1
# [8] = system: Saccharomyces cerevisiae BY4741 SeMeCo community; assay: z-score of subpopulation abundance vs DMSO median, subpopulation auxotrophic for LM; higher = larger share of this subpopulation than in DMSO controls; conditions: 10 µM; 24 h; SM minimal medium; subpopulation (auxotrophy): LM
# Outline: as §1
# [9] = system: Saccharomyces cerevisiae BY4741 SeMeCo community; assay: z-score of subpopulation abundance vs DMSO median, subpopulation auxotrophic for HM; higher = larger share of this subpopulation than in DMSO controls; conditions: 10 µM; 24 h; SM minimal medium; subpopulation (auxotrophy): HM
# Outline: as §1
# [10] = system: Saccharomyces cerevisiae BY4741 SeMeCo community; assay: z-score of subpopulation abundance vs DMSO median, subpopulation auxotrophic for HU; higher = larger share of this subpopulation than in DMSO controls; conditions: 10 µM; 24 h; SM minimal medium; subpopulation (auxotrophy): HU
# Outline: as §1
# [11] = system: Saccharomyces cerevisiae BY4741 SeMeCo community; assay: z-score of subpopulation abundance vs DMSO median, subpopulation auxotrophic for UM; higher = larger share of this subpopulation than in DMSO controls; conditions: 10 µM; 24 h; SM minimal medium; subpopulation (auxotrophy): UM
# Outline: as §1
# [12] = system: Saccharomyces cerevisiae BY4741 SeMeCo community; assay: z-score of subpopulation abundance vs DMSO median, subpopulation auxotrophic for HL; higher = larger share of this subpopulation than in DMSO controls; conditions: 10 µM; 24 h; SM minimal medium; subpopulation (auxotrophy): HL
# Outline: as §1
# [13] = system: Saccharomyces cerevisiae BY4741 SeMeCo community; assay: z-score of subpopulation abundance vs DMSO median, subpopulation auxotrophic for HLU; higher = larger share of this subpopulation than in DMSO controls; conditions: 10 µM; 24 h; SM minimal medium; subpopulation (auxotrophy): HLU
# Outline: as §1
# [14] = system: Saccharomyces cerevisiae BY4741 SeMeCo community; assay: z-score of subpopulation abundance vs DMSO median, subpopulation auxotrophic for HLM; higher = larger share of this subpopulation than in DMSO controls; conditions: 10 µM; 24 h; SM minimal medium; subpopulation (auxotrophy): HLM
# Outline: as §1
# [15] = system: Saccharomyces cerevisiae BY4741 SeMeCo community; assay: z-score of subpopulation abundance vs DMSO median, subpopulation auxotrophic for LUM; higher = larger share of this subpopulation than in DMSO controls; conditions: 10 µM; 24 h; SM minimal medium; subpopulation (auxotrophy): LUM
# Outline: as §1
# [16] = system: Saccharomyces cerevisiae BY4741 SeMeCo community; assay: z-score of subpopulation abundance vs DMSO median, subpopulation auxotrophic for HLUM; higher = larger share of this subpopulation than in DMSO controls; conditions: 10 µM; 24 h; SM minimal medium; subpopulation (auxotrophy): HLUM
# Outline: as §1
# [17] = system: Saccharomyces cerevisiae BY4741 SeMeCo community; assay: z-score of subpopulation abundance vs DMSO median, subpopulation auxotrophic for HUM; higher = larger share of this subpopulation than in DMSO controls; conditions: 10 µM; 24 h; SM minimal medium; subpopulation (auxotrophy): HUM
# Outline: as §1
Compound,mean cell size [1],z-score of prototroph abundance [2],z-score of subpopulation abundance [3],z-score of subpopulation abundance [4],z-score of subpopulation abundance [5],z-score of subpopulation abundance [6],z-score of subpopulation abundance [7],z-score of subpopulation abundance [8],z-score of subpopulation abundance [9],z-score of subpopulation abundance [10],z-score of subpopulation abundance [11],z-score of subpopulation abundance [12],z-score of subpopulation abundance [13],z-score of subpopulation abundance [14],z-score of subpopulation abundance [15],z-score of subpopulation abundance [16],z-score of subpopulation abundance [17]
CC(C)(C)C(=O)OCOC(=O)[C@@H]1N2C(=O)[C@@H](/N=C/N3CCCCCC3)[C@H]2SC1(C)C [Pivmecillinam hydrochloride],12.3 ± 0.13,-0.55,-0.74,0.41,0.34,0.1,0.57,-0.18,-0.25,-0.03,-0.01,0.29,-0.02,-0.52,-0.28,-0.19,–
Cc1ccccc1OCC(O)CO (configuration not stated) [Mephenesin],12.23 ± 0.086,0.89,0,0.09,-0.22,-0.65,-0.42,–,-0.48,-0.86,-0.82,–,-0.38,-0.4,-0.39,-0.28,–
OC(CCCN1CCCCC1)(c1ccccc1)c1ccccc1 [Diphenidol HCl],12.4 ± 0.41,-0.42,0.98,-0.41,–,-0.38,0.23,-0.56,0.03,0.48,1.63,-0.42,-0.05,-0.07,–,–,–
O=c1cc(-c2ccc(O)c(O)c2)oc2cc(O)cc(O)c12 [Luteolin],12.5 ± 0.16,–,-0.18,1.23,0.21,0.27,0.96,0.14,-0.39,–,-0.52,0.22,0.05,-0.56,0.16,-0.27,–
NC(=NCCCCCCN=C(N)N=C(N)Nc1ccc(Cl)cc1)N=C(N)Nc1ccc(Cl)cc1 [Chlorhexidine?2HCl],11.38 ± 0.084,1.92,-3.42,0.63,-2.8,–,-1.64,0.28,-2.23,0.25,–,2.14,3.88,0.93,–,4.27,–
CC[C@H]1OC(=O)[C@H](C)[C@@H](O[C@H]2C[C@@](C)(OC)[C@@H](O)[C@H](C)O2)[C@H](C)[C@@H](O[C@@H]2O[C@H](C)C[C@H](N(C)C)[C@H]2O)[C@](C)(O)C[C@@H](C)/C(=N\OCOCCOC)[C@H](C)[C@@H](O)[C@]1(C)O [Roxithromycin],12.4 ± 0.26,-0.63,0.34,-0.94,0.31,0.59,-0.28,0.13,0.24,0.46,0.31,0.42,0,-0.45,0.55,-0.6,–
CC1(C)S[C@@H]2[C@H](NC(=O)Cc3ccccc3)C(=O)N2[C@H]1C(=O)O [Benzathine penicilline],–,0.52,-0.52,-0.58,-0.09,0.18,-0.74,–,-0.76,–,-0.06,–,-0.11,0.37,-0.44,0.29,-0.33
Oc1ccc([C@H]2COc3cc(O)ccc3C2)cc1 [Equol],12.4 ± 0.17,0.13,0.37,-0.21,-0.12,–,-0.26,–,0.47,-0.01,0.05,–,0,-0.88,-0.14,0.35,–
CNCC[C@H](Oc1cccc2ccccc12)c1cccs1 [Duloxetine],12.3 ± 0.34,0.49,0.27,-1.31,-0.4,–,-0.71,-0.49,0.1,-0.4,-0.39,-1.33,-1.41,-0.37,-0.47,-0.23,–
